The values that follow come from ChEMBL document CHEMBL3433997, “St. Jude Leishmania screening dataset” (2016).

Common to all, as to format: functional
Test [1] addresses Solute carrier family 2, facilitated glucose transporter member 1 (Homo sapiens) (UniProt P11166). The test is described as follows: ST_JUDE_LEISH: Cytotoxicity at 2uM final concentration against transgenic Leishmania Mexicana promastigotes LmGLUT1 that are glucose transport deficient and complemented with the human glucose transporter GLUT1. Activity is measured by DNA content using SYBR green in vitro.

The target of test [2] is Hexose transporter 1 (Plasmodium falciparum) (UniProt O97467). The test is described as follows: ST_JUDE_LEISH: Cytotoxicity at 2uM final concentration against transgenic Leishmania Mexicana promastigotes LmPfHT that are glucose transport deficient and complemented with the Plasmodium falciparum hexose transporter. Activity is measured by DNA content using SYBR green in vitro.

The target of test [3] is Glucose transporter (Leishmania mexicana) (UniProt O61059). The test is described as follows: ST_JUDE_LEISH: Cytotoxicity at 2uM final concentration against transgenic Leishmania Mexicana promastigotes LmGT2 that are glucose transport deficient and complemented with the L. Mexicana glucose transporter 2. Activity is measured by DNA content using SYBR green in vitro.

As usually defined, the inhibition is the change of the read-out against control, counted positive when it falls.

Chain of Solute carrier family 2, facilitated glucose transporter member 1 (Homo sapiens) (P11166 whole entry): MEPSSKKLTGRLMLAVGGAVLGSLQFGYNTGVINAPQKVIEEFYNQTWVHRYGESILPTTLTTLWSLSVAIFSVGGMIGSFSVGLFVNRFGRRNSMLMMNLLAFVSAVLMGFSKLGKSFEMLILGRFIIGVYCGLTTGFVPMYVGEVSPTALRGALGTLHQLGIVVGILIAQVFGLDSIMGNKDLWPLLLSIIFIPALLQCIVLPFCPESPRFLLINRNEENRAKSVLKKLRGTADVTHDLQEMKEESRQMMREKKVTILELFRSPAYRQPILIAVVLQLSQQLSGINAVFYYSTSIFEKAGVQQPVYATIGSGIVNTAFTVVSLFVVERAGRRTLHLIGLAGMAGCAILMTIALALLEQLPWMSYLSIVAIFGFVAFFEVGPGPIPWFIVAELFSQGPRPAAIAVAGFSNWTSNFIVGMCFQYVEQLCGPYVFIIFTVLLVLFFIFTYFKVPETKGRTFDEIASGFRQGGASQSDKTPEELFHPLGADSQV

For the compound `CCCC(=O)Nc1ccc(Nc2nc(C)cc(N3CCCC3)n2)cc1`, the inhibition is 1.82% in test [1], 4.49% in test [2] and -0.91% in test [3].

In the case of `O=C(N1CCN(c2cccc(C(F)(F)F)c2)CC1)C(Cl)(Cl)Cl`, the results for the inhibition in test [1], in test [2] and in test [3] were 0.96%, 5.03% and 1.47%, respectively.

Consider `CC(C)(C)c1ccc(OCC(=O)NC2CCN(c3ccnc4cc(Cl)ccc34)C2)cc1` (centres undefined), for which the results for the inhibition in test [1], in test [2] and in test [3] were 0.64%, 0.05% and -1.09%, respectively.

Regarding `N#C/N=C(\NCCCCCCCCN/C(=N\C#N)NCCSCc1csc(N=C(N)N)n1)NCCCSc1csc(N=C(N)N)n1`, the inhibition in test [1] was -0.03%; in test [2], 0.11%; in test [3], 0.43%.

Regarding `Clc1ccc2c(NCCCCCCCCNc3ccnc4cc(Cl)ccc34)ccnc2c1`, the figures for the inhibition in test [1], in test [2] and in test [3] were 2.99%, 1.53% and 1.88%, respectively.

On to `Cc1cc(NC(=O)c2cc(S(=O)(=O)N3CCCCC3)ccc2C)no1`, for which the inhibition came to 4.25% in test [1], 4.4% in test [2] and 2.15% in test [3].

Take `CC(C)N(CC(=O)c1ccc(O)c(C(=O)O)c1)Cc1ccccc1`: the inhibition in test [1] was 3.53%; in test [2], 3.51%; in test [3], 1.67%.

`COc1ccc(-c2nc(NC(=O)CSc3ccccc3)sc2C)cc1`: the inhibition worked out at 9.07% in test [1], 4.4% in test [2] and 6.37% in test [3].

For `O=C(Nc1ccc(OC2CCN(Cc3ccco3)C2)c(Cl)c1)c1ccc2ncccc2c1` (centres undefined), the inhibition in test [1] was 0.4%; in test [2] it was -3.49%; in test [3], 0.71%.

As to `O=C(NCC1CCN(Cc2cccc(C(F)(F)F)c2)C1)c1cc(-c2cccc(C(F)(F)F)c2)cs1` (centres undefined), the inhibition in test [1] was determined as 3.9%; in test [2], 2.69%; in test [3], 5.94%.

Turning to `Fc1ccc2[nH]c(-c3cccc(-c4ccc(CNCCN5CCNCC5)cc4)c3)nc2c1`, the values for the inhibition in test [1], in test [2] and in test [3] were -0.21%, -0.52% and -0.74%, respectively.

`Cc1cccc2nc(-c3cccc(-c4ccc(NC(=O)C(C)CN(C)C)cc4)c3)[nH]c12` (centres undefined): the inhibition in test [1] was -2.74%; in test [2], 0.04%; in test [3], -1.14%.

On to `O=C(Cc1ccccc1)NC(CCN1CCC(O)(c2cccc(C(F)(F)F)c2)CC1)c1ccc(Cl)c(Cl)c1` (centres undefined), for which the inhibition in test [1] is 4.97%; in test [2], 1.61%; in test [3], 0.53%.

As for `COc1ccccc1Nc1nc(C)cc(NCc2ccc(-n3ccnc3)cc2)n1`, the figures for the inhibition in test [1], in test [2] and in test [3] were 8.92%, 7.52% and 3.48%, respectively.

`Cc1ccc(S(=O)(=O)N(CCCN2CCN(C)CC2)Cc2csc(-c3ccc(CNCc4ccccc4)cc3)n2)cc1`: the inhibition in test [1] was found to be 9.12%; in test [2] it was 7.67%; in test [3] it was 9.91%.

For `CNC(=O)C1Cc2c([nH]c3ccc(Br)cc23)C2(CCN(CCc3ccccc3)CC2)N1` (centres undefined), the inhibition in test [1] is 5.38%; in test [2] it was 3.44%; in test [3], 6.65%.

In the case of `O=c1cc(NCCCNCc2ccc(Cl)c(Cl)c2)[nH]c2cc(Cl)ccc12`, the inhibition in test [1] was found to be 2.05%; in test [2], 3.29%; in test [3], 2.73%.

Regarding `O=C(c1cccs1)N1CCN(c2ccc([N+](=O)[O-])c(NC3CC3)c2)CC1`, the inhibition in test [1] worked out at 1.35%; in test [2] it was 0.57%; in test [3], 1.6%.

In the case of `Cc1ccccc1N1CCN(c2ccc(C(=O)NC3CC3)cn2)CC1`, the inhibition in test [1] was 10.9%; in test [2], 8.46%; in test [3] it was 4.25%.

In the case of `COc1ccc2nccc(N3CCC(NCCNS(=O)(=O)c4ccc5c(c4)NC(=O)CS5)C3)c2n1` (centres undefined), the inhibition in test [1] is -1.11%; in test [2], -1.18%; in test [3] it was -2.22%.

For `Cc1ccc(NC(=O)c2ccc(CN3CCCN(CC4CCCCC4)CC3)cc2)cc1C`, the values for the inhibition in test [1], in test [2] and in test [3] were 7.66%, 7.13% and 8.98%, respectively.

Take `CCNC(=O)Nc1ccc(-c2cccc(-c3nc4cccc(C)c4[nH]3)c2)cc1`: the inhibition was 5.51% in test [1], 5.35% in test [2] and 3.12% in test [3].

Take `Cn1c(N)c(N=O)c(=O)[nH]c1=O`: the figures for the inhibition in test [1], in test [2] and in test [3] were 1.53%, 0.51% and 1.58%, respectively.

For `Cc1cccc2nc(-c3ccc(-c4cccc(NC(=O)c5cncn5C)c4)cc3)[nH]c12`, the results for the inhibition in test [1], in test [2] and in test [3] were 5.73%, 5.37% and 5.41%, respectively.

Consider `COc1cc2nc(C)nc(Nc3ccc(Oc4ccccc4)cc3)c2cc1OC`, for which the inhibition was -2.63% in test [1], 2.09% in test [2] and -1.95% in test [3].

In the case of `COc1cc(F)c2nccc([C@@H](O)CN3CCC(NCc4ccc5c(n4)NC(=O)CS5)C(F)C3)c2c1` (some centres undefined), the inhibition in test [1] turned out to be 3.18%; in test [2] it was 3.06%; in test [3], 3.18%.

`CCc1ccc(N2C(=O)C3C(Cc4ccc(OC(C)(C)C)cc4)NC4(C(=O)N(Cc5ccccc5)c5ccc(F)cc54)C3C2=O)cc1` (centres undefined): the inhibition is 0.6% in test [1], -0.02% in test [2] and -1.06% in test [3].

`CCOC(=O)c1ccc(-c2cnc(N)c(-c3nc4cccc(C)c4[nH]3)c2)cc1`: the values for the inhibition in test [1], in test [2] and in test [3] were 6.18%, 6.96% and 4.47%, respectively.

In the case of `O=[N+]([O-])c1cccc(NC(=S)N2CCCN(Cc3ccc(C(F)(F)F)cc3)CC2)c1`, the values for the inhibition in test [1], in test [2] and in test [3] were 2.92%, 4.79% and 3.25%, respectively.

On to `c1cc(-c2ccc(CNCCCN3CCOCC3)cc2)cc(-c2nc3ccccc3[nH]2)c1`, for which the inhibition in test [1] is 1.09%; in test [2] it was -0.33%; in test [3], 2.29%.

In the case of `CC(C)CNC(=O)c1ccc(-c2cccc(CN3CCC(N4CCCC4)CC3)c2)nc1`, the inhibition amounted to 2.51% in test [1], 2.17% in test [2] and 1.53% in test [3].

Take `CC(=O)Nc1ccc(S(=O)(=O)Nc2c(C)cc(Cc3cnc(N)nc3N)cc2C)cc1`: the results for the inhibition in test [1], in test [2] and in test [3] were -0.22%, 0.02% and -0.69%, respectively.

On to `FC(F)(F)c1ccc2[nH]c(-c3cccc(-c4ccc(CNCCN5CCNCC5)cc4)c3)nc2c1`, for which the results for the inhibition in test [1], in test [2] and in test [3] were 2.75%, 2.47% and 1.97%, respectively.
